Assay results from PubChem BioAssay (NCATS).
“And” between values parts separate entries of the source, which are not always exact repeats. Equal entries are not always repeated. Inconclusive results are not listed. The source made the active and inactive calls. Calls come from the whole dose curve; as a rule, active = well fitted curve in the direction sought with a large enough effect; inconclusive = small, poorly fitted or top-dose-only effect, or another doubt; inactive = no such curve, though single readings can be large; an effect the other way counts as inactive or inconclusive.

Legend:
[1] = qHTS of pediatric cancer cell lines to identify multiple opportunities for drug repurposing: Primary screen for Rh18 cells (AID 1347102); note: nearly all actives have a fitted effect of over 65% in size; note: potency is the fitted concentration of half-maximal effect
In short: (§1)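 Cells (500-1,000/well) in growth media were settled 5 h at 37 degrees C, then given compounds for 48 h. Viability was read as CellTiter-Glo luminescence. Primary runs used MIPE at 11 points (0.78 nM-46 µM) and NPC at 8 points (0.59 nM-46 µM); follow-ups used 11 points.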

[2] = qHTS of pediatric cancer cell lines to identify multiple opportunities for drug repurposing: Primary screen for OHS-50 cells (AID 1347103); note: nearly all actives have a fitted effect of over 40% in size; note: potency is the fitted concentration of half-maximal effect
In short: (§2)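 Cells (500-1,000/well) rested 5 h, then received compounds for 48 h; metabolically active cells were measured by CellTiter-Glo luminescence. Final concentrations spanned up to 46 µM (MIPE, 11-point) or 0.59 nM-46 µM (NPC, 8-point) in primary screens, 11-point in follow-ups.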

[3] = qHTS of pediatric cancer cell lines to identify multiple opportunities for drug repurposing: Primary screen for MG 63 (6-TG R) cells (AID 1347105); note: nearly all actives have a fitted effect of over 50% in size; note: potency is the fitted concentration of half-maximal effect
In short: (§3)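 Cells plated at 500-1,000/well in growth medium, compounds added after 5 h. MIPE tested at 11 points (from 0.78 nM), NPC at 8 points (from 0.59 nM). CellTiter-Glo luminescence after 48 h; concentration-response curves from primary screen.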

[4] = qHTS of pediatric cancer cell lines to identify multiple opportunities for drug repurposing: Primary screen for control Hh wild type fibroblast cells (AID 1347106);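 note: series mostly up to about 46 µM; a drop in luminescence marks cytotoxicity and a rise apparent proliferation; nearly all actives have a fitted effect of over 55% in size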
In short: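 Viability after 48 h compound treatment at 37C, 500-1,000 cells/well, read as ATP luminescence with CellTiter-Glo. Primary screens used 11-point (MIPE, 0.78 nM-46 µM) or 8-point (NPC, 0.59 nM-46 µM) final concentrations; follow-up screens used 11-point dilutions.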

[5] = qHTS of pediatric cancer cell lines to identify multiple opportunities for drug repurposing: Primary screen for Rh30 cells (AID 1347107); note: series mostly up to about 46 µM; nearly all actives have a fitted effect of over 75% in size
In short: as §1

[6] = qHTS of pediatric cancer cell lines to identify multiple opportunities for drug repurposing: Primary screen for Rh41 cells (AID 1347108); note: nearly all actives have a fitted effect of over 70% in size; note: potency is the fitted concentration of half-maximal effect
In short: as §3

[7] = qHTS of pediatric cancer cell lines to identify multiple opportunities for drug repurposing: Primary screen for RD cells (AID 1347104); note: nearly all actives have a fitted effect of over 55% in size; note: potency is the fitted concentration of half-maximal effect
In short: as §3

[8] = qHTS of pediatric cancer cell lines to identify multiple opportunities for drug repurposing: Confirmatory screen for NB1643 cells (AID 1347109); note: potency is the fitted concentration of half-maximal effect; nearly all actives have a fitted effect of over 45% in size
In short: as §1

[9] = qHTS of pediatric cancer cell lines to identify multiple opportunities for drug repurposing: Confirmatory screen for A673 cells (AID 1347110);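 note: cells exposed to compound for 48 h before the viability read; nearly all actives have a fitted effect of over 65% in size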; note: potency is the fitted concentration of half-maximal effect
In short: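 Viability was read as ATP luminescence (CellTiter-Glo) after 48 h of compound exposure at 37 C in A673 cells seeded at 500-1,000/well. Titrations reached 46 uM final, with 11 points in the confirmatory screen. Concentration-response curves were fitted directly.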

[10] = qHTS of pediatric cancer cell lines to identify multiple opportunities for drug repurposing: Confirmatory screen for SK-N-MC cells (AID 1347111);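 note: potency is the fitted concentration of half-maximal effect; cells exposed to compound for 48 h before the readout; nearly all actives have a fitted effect of over 70% in size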
In short: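 Metabolically active cells were quantified by ATP-dependent luminescence (CellTiter-Glo, 15 min at room temperature) following 48 h treatment. Cells had been plated at 500-1,000 per well and settled for 5 h beforehand.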

[11] = qHTS of pediatric cancer cell lines to identify multiple opportunities for drug repurposing: Confirmatory screen for LAN-5 cells (AID 1347113); note: potency is the fitted concentration of half-maximal effect; nearly all actives have a fitted effect of over 65% in size
In short: as §1

[12] = qHTS of pediatric cancer cell lines to identify multiple opportunities for drug repurposing: Confirmatory screen for DAOY cells (AID 1347114); note: nearly all actives have a fitted effect of over 65% in size; note: potency is the fitted concentration of half-maximal effect
In short: (§4)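 Viability measured as metabolically active cells via CellTiter-Glo luminescence following 48 hours of compound exposure, 11-point dilutions in confirmatory testing. 500-1,000 cells/well plated 5 hours before dosing; controls were DMSO and 2.3 µM bortezomib.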

[13] = qHTS of pediatric cancer cell lines to identify multiple opportunities for drug repurposing: Confirmatory screen for NB-EBc1 cells (AID 1347115);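 note: potency is the fitted concentration of half-maximal effect; cells exposed to compound for 48 h before the viability read; nearly all actives have a fitted effect of over 45% in size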
In short: as §1

[14] = qHTS of pediatric cancer cell lines to identify multiple opportunities for drug repurposing: Confirmatory screen for SJ-GBM2 cells (AID 1347116); note: nearly all actives have a fitted effect of over 60% in size; note: potency is the fitted concentration of half-maximal effect
In short: as §4

[15] = qHTS of pediatric cancer cell lines to identify multiple opportunities for drug repurposing: Confirmatory screen for TC32 cells (AID 1347118)
In short: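 qHTS, TC32, 48 h drug treatment, CellTiter-Glo luminescence as a proxy for metabolically active cells; primary top concentration 46 µM (MIPE 11-pt, NPC 8-pt); confirmatory 11-pt.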

[16] = qHTS of pediatric cancer cell lines to identify multiple opportunities for drug repurposing: Confirmatory screen for MG 63 (6-TG R) cells (AID 1347119); note: potency is the fitted concentration of half-maximal effect; nearly all actives have a fitted effect of over 55% in size
In short: as §1

[17] = qHTS of pediatric cancer cell lines to identify multiple opportunities for drug repurposing: Confirmatory screen for control Hh wild type fibroblast cells (AID 1347121); note: nearly all actives have a fitted effect of over 70% in size; note: potency is the fitted concentration of half-maximal effect
In short: as §1

[18] = qHTS of pediatric cancer cell lines to identify multiple opportunities for drug repurposing: Primary screen for BT-12 cells (AID 1347101); note: nearly all actives have a fitted effect of over 25% in size; note: potency is the fitted concentration of half-maximal effect
In short: as §2

[19] = qHTS of pediatric cancer cell lines to identify multiple opportunities for drug repurposing: Confirmatory screen for BT-12 cells (AID 1347112); note: nearly all actives have a fitted effect of over 55% in size; note: potency is the fitted concentration of half-maximal effect
In short: as §1

[20] = qHTS of pediatric cancer cell lines to identify multiple opportunities for drug repurposing: Confirmatory screen for BT-37 cells (AID 1347117)
In short: as §1

Measured: Potency

Clc1ccc(CCC(Cn2ccnc2)Sc2c(Cl)cccc2Cl)cc1 (stereo unspecified)
inactive: [1] | [3] | [4] | [5] | [6]
active: [2] 27.6 µM

Cc1ccc(S(=O)(=O)N[C@@H](CCCCN)C(=O)CCl)cc1
inactive: [1] | [2] | [7] | [3] | [4] | [5]

CC[C@@H](CO)NC(=O)[C@@H]1C=C2c3cccc4c3c(cn4C)C[C@H]2N(C)C1
inactive: [2] | [7] | [4] | [5] | [6]

N[C@@H](Cc1ccc(N(CCCl)CCCl)cc1)C(=O)O
inactive: [4] | [5] | [17]
active: [2] 9.78 µM and 3.85 µM | [3] 16.8 µM and 18.7 µM | [8] 6.57 µM | [9] 16.5 µM | [10] 2.61 µM | [11] 5.22 µM | [12] 23.3 µM | [13] 5.85 µM | [14] 20.8 µM | [15] 9.27 µM | [16] 16.5 µM

NCCc1cc(O)c(O)cc1O
inactive: [18] | [3] | [4] | [5] | [6]

Oc1ccc(Cl)cc1Cc1ccccc1
active: [2] 25.6 µM
inactive: [18] | [4] | [5] | [6]

CCOC(=O)C1(c2ccccc2)CCN(CCC(C#N)(c2ccccc2)c2ccccc2)CC1
active: [2] 12.3 µM
inactive: [4]

c1ccc2c(c1)OCC(C1=NCCN1)O2 (stereo unspecified)
active: [18] 19.5 µM | [7] 21.1 µM
inactive: [5]

C=C(C)[C@H]1Cc2c(ccc3c2O[C@@H]2COc4cc(OC)c(OC)cc4[C@@H]2C3=O)O1
inactive: [4] | [5]
active: [18] 87.1 nM and 122 nM | [2] 138 nM and 243 nM | [6] 1.06 µM | [9] 3.69 µM | [10] 1.65 µM | [19] 2.61 µM | [11] 1.17 µM | [13] 0.293 µM | [20] 2.61 µM | [15] 0.329 µM | [16] 0.0329 µM | [17] 0.117 µM

CC(C)=CC1C(C(=O)OCc2cccc(Oc3ccccc3)c2)C1(C)C (stereo unspecified)
inactive: [18] | [7] | [3] | [4] | [5] | [6]

CC(C)=CCOc1c2occc2cc2ccc(=O)oc12
inactive: [7] | [3] | [4] | [5] | [6]

COc1ccc(C(=O)c2c(C)n(CCN3CCOCC3)c3ccccc23)cc1
inactive: [18] | [7] | [3] | [4] | [5] | [6]

Oc1cccc2cccnc12
inactive: [1] | [3] | [5]

CN(C)[C@@H]1C(=O)C(C(N)=O)=C(O)[C@@]2(O)C(=O)C3=C(O)c4c(O)cccc4[C@@](C)(O)[C@H]3C[C@@H]12
inactive: [2] | [7] | [3] | [4] | [5]

COC[C@H]1OC(=O)c2coc3c2[C@@]1(C)C1=C(C3=O)C2CCC(=O)[C@@]2(C)C[C@H]1OC(C)=O (stereo partly specified)
active: [1] 20.9 µM | [2] 4.32 µM | [7] 18.7 µM | [3] 9.35 µM | [6] 18.7 µM

O=C(O)c1ccc2[nH]cc(CCCCN3CC=C(c4ccccc4)CC3)c2c1
inactive: [18] | [7] | [3] | [4] | [5] | [6]

CCC(=O)C(CC(C)N(C)C)(c1ccccc1)c1ccccc1 (stereo unspecified)
inactive: [1] | [4] | [5]
active: [2] 22.5 µM

CC(C)(N)Cc1ccc(Cl)cc1
inactive: [18] | [3] | [4] | [5] | [6]

CO[C@]12CC[C@@]3(C[C@@H]1[C@](C)(O)C(C)(C)C)[C@@H]1Cc4ccc(O)c5c4[C@@]3(CCN1CC1CC1)[C@H]2O5
active: [2] 25 µM | [3] 30.3 µM

N#CC(C#N)=Cc1ccc(O)c(O)c1
inactive: [1] | [3] | [4] | [5]

Cn1cc(C2=C(c3cn(C4CCN(Cc5ccccn5)CC4)c4ccccc34)C(=O)NC2=O)c2ccccc21
inactive: [18] | [4] | [5] | [6] | [19] | [17]

CC(C)(C)CC(C)(C)c1ccc(O)cc1
inactive: [1] | [7] | [4] | [5] | [6]
active: [2] 25.2 µM and 15.5 µM

FC(F)(F)c1cccc(C2=CCN(CCc3ccc4ccccc4c3)CC2)c1
inactive: [18] | [7] | [3] | [4] | [5] | [6]

C=C1C[C@@H]2[C@H](CC[C@]3(C)C(=O)CC[C@@H]23)[C@@]2(C)C=CC(=O)C=C12
inactive: [1] | [3] | [4] | [5] | [6]

C[C@]12C/C(=C/O)C(=O)C[C@@H]1CC[C@@H]1[C@@H]2CC[C@@]2(C)[C@H]1CC[C@]2(C)O
inactive: [1] | [3] | [4] | [5]

Cc1sc2c(c1C)C(c1ccc(Cl)cc1)=N[C@@H](CC(=O)OC(C)(C)C)c1nnc(C)n1-2
active: [2] 0.344 µM | [7] 0.59 µM | [8] 1.31 µM | [20] 1.31 µM | [15] 0.827 µM
inactive: [9] | [12] | [14] | [17]

CC1=C2C[C@@H]3[C@@H](CC=C4C[C@@H](O)CC[C@@]43C)[C@@H]2CC[C@]12O[C@H]1C[C@H](C)CN[C@H]1[C@H]2C
active: [2] 30.6 µM
inactive: [1] | [7] | [3] | [4]

O=c1[nH]c2ccccc2n1CCCN1CCC(n2c(=O)[nH]c3cc(Cl)ccc32)CC1
active: [8] 7.37 µM | [9] 26.1 µM | [10] 5.22 µM | [11] 9.27 µM | [12] 23.3 µM | [13] 16.5 µM | [14] 13.1 µM | [20] 8.27 µM | [15] 3.29 µM | [16] 6.57 µM
inactive: [1] | [2] | [7] | [3] | [4] | [5] | [6]

COc1ccc(Cc2nccc3cc(OC)c(OC)cc23)cc1OC
inactive: [1] | [3] | [4] | [5]

COC1(CS(=O)c2ccccc2)CCN(CCc2c[nH]c3ccc(F)cc23)CC1 (stereo unspecified)
inactive: [18] | [3] | [4] | [5]

CNC(=O)N1N=C(c2ccc(N)cc2)c2cc3c(cc2CC1C)OCO3 (stereo unspecified)
active: [2] 3.85 µM
inactive: [4] | [5]

Cc1cc(SCc2sc(-c3ccc(C(F)(F)F)c(F)c3)nc2C)ccc1OCC(=O)O
inactive: [18] | [7] | [3] | [4] | [5] | [6]
